Screens as filed in PubChem BioAssay.
Shown are actives, neighbours in structure and some others; about 9.8% of the full set was active somewhere.
HPGD inh: inhibitors of human 15-hydroxyprostaglandin dehydrogenase (HPGD) | P15428 | purified HPGD, NADH fluorescence kinetic, PGE2 substrate | Potency, µM, usual class: inhibitors | 150,000 tested, 4.3% active
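20 nM HPGD preincubated 15 min at room temperature with compound in 50 mM Tris-HCl pH 8, 0.01% Tween 20. Started with 1 mM NAD+ and 30 uM prostaglandin E2; NADH fluorescence (360/450 nm) read 5 times over 30-s intervals, last minus first.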
ALDH1A1 block: ALDH1A1 (human) enzyme inhibition; 220,000 tested, 7.3% active; Potency, µM (titrated, usually from 75.3 µM), actives largely listed as inhibitors; Purified ALDH1A1, NADH fluorescence, propionaldehyde substrate
HttQ103 aggreg: reduces HttQ103-GFP aggregates in PC12 cells. PC12 HttQ103-GFP aggregates, Acumen cytometry, 40 h. Potency, µM (doses to about 46.1 µM), hits mostly inhibitors. 220,000 tested, 1.1% active; active means well fitted curve in the direction sought with a large enough effect; inconclusive means small, poorly fitted or top-dose-only effect, or another doubt; inactive means no such curve, though single readings can be large; an effect the other way counts as inactive or inconclusive; further: nearly all actives have a fitted effect of over 60% in size
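Ecdysone-promoter PC12 model expressing HTT exon 1 Q103 fused to GFP, induced by tebufenozide at 100 nM final. Compounds titrated; aggregates sized 1–25 µm scored on a 488 nm laser cytometer.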
KDM4E inh: JMJD2E (human) inhibition; Potency, µM (series often up to 57.1 µM), hits mostly inhibitors; JMJD2E catalytic domain, FDH-coupled NADH fluorescence (FDH is formaldehyde dehydrogenase); 230,000 tested, 1.6% active; B2RXH2; further: nearly all actives have a fitted effect of over 50% in size
Target sequence (B2RXH2 1-337 limits assumed): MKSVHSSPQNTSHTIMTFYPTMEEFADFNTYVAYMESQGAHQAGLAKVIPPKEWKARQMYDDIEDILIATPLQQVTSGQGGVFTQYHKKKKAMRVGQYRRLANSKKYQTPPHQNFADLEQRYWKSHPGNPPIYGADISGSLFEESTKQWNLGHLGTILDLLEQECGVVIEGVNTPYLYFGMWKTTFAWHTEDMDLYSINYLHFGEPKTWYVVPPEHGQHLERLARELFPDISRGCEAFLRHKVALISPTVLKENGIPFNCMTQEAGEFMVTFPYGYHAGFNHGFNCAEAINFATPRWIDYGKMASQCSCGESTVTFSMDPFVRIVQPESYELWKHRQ
CBFb RUNX1 block: CBF-beta/RUNX1 interaction disruption. Potency, µM (series often up to 59.8 µM), usual class: inhibitors. 230,000 tested, under 10 active. AlphaScreen CBFb-His/RUNX1-biotin binding, biochemical. Q01196+Q13951; active means well fitted curve in the direction sought with a large enough effect; inconclusive means small, poorly fitted or top-dose-only effect, or another doubt; inactive means no such curve, though single readings can be large; an effect the other way counts as inactive or inconclusive
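Inhibition was taken as any reduction in AlphaScreen signal from the CBF-beta–RUNX1 pair (His and biotin tags, 30 nM each), measured after compound (15 min) and bead (90 min) incubations at room temperature.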
HTT cytoprotect: cytoprotection in Huntington HTT-Q103 PC12 cell model; 230,000 tested, 0.14% active; PC12 HTT-Q103 induced, cytoprotection, ATP luminescence, 40 h; Potency, µM (top dose mostly 56.4 µM), most hits filed as activators; active means well fitted curve in the direction sought with a large enough effect; inconclusive means small, poorly fitted or top-dose-only effect, or another doubt; inactive means no such curve, though single readings can be large; an effect the other way counts as inactive or inconclusive; further: nearly all actives have a fitted effect of over 45% in size
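Readout: ATPlite luminescence (ATP level). Model: stable PC12, inducible Htt exon1 Q103-GFP. Inducer: tebufenozide, 100 nM final. Compounds: dose series. No G418 in medium.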
Of the large screens only hits and unclear results are named; the others gave an inactive call. Unless noted, the call rests on the fitted dose curve; in most records, active means well fitted inhibition curve with a large enough effect (not every such curve was filed as active); inconclusive means small, poorly fitted or top-dose-only effect, or another doubt; inactive means no such curve, though single readings can be large or run the other way.

COc1cc(/C=C/C(C)=O)cc(OC)c1OC	HttQ103 aggreg inconclusive
O=c1cc(O)nc(-c2ccccc2)s1	ALDH1A1 block 0.79µM (no result: HPGD inh, HTT cytoprotect)
CSc1nc(N)nc(SCC(=O)C23CC4CC(CC(C4)C2)C3)c1C#N	ALDH1A1 block 25µM, HttQ103 aggreg inconclusive
CCCCC(=O)NCc1ccc2c(c1)cc(C)n2C	HPGD inh 1.1µM, KDM4E inh inconclusive
COc1ccc(NC(=O)c2cc3c(s2)CCC(C)C3)cc1S(=O)(=O)N1CCOCC1 (stereo not given)	ALDH1A1 block 16µM, HttQ103 aggreg inconclusive, KDM4E inh inconclusive
Cc1cc(C)c2c(n1)sc1c(=O)n(Cc3ccccc3Cl)nnc12	ALDH1A1 block inconclusive
COc1ccc2c(c1)CC/C(=C/c1ccco1)C2=O	HPGD inh inconclusive, ALDH1A1 block inconclusive, KDM4E inh inconclusive
N#C/C(=N\Nc1cccc2ccccc12)c1nnc2n1CCCCC2	HPGD inh 17.8µM
Cc1cccc(-c2n[nH]c(=S)n2/N=C/c2ccc(C)o2)c1	HPGD inh 16µM, ALDH1A1 block inconclusive (no result: HTT cytoprotect)
CC(=O)Nc1ccc(OCCC[n+]2ccccc2)cc1	ALDH1A1 block 2.5µM (no result: HPGD inh)
c1cncc(-c2nccc(NCc3cccs3)n2)c1	ALDH1A1 block 11µM (no result: HPGD inh, HttQ103 aggreg, KDM4E inh, CBFb RUNX1 block)
[O]=[Bi][O]C(=O)[O][Bi]=[O]	none (no result: HPGD inh, ALDH1A1 block, KDM4E inh, CBFb RUNX1 block)
Cc1ccc(/C=N/n2c(-c3ccncc3)n[nH]c2=S)cc1	HPGD inh 20µM, ALDH1A1 block inconclusive
Cc1nc(NCCc2ccc(F)cc2)c(C#N)c(C)c1[N+](=O)[O-]	ALDH1A1 block inconclusive
COc1ccccc1Nc1nnc(SCC(=O)Nc2nc(-c3ccc(F)cc3)cs2)s1	ALDH1A1 block inconclusive (no result: HPGD inh)
O=C(O)CCCCCNS(=O)(=O)c1ccc2c(c1)OCCO2	ALDH1A1 block inconclusive (no result: HPGD inh)
CCCCCCCCCCCCCCCC[n+]1ccc(C(N)=O)cc1	none
Cc1ccc(-c2n[nH]c(=S)n2/N=C/c2cccs2)cc1	HPGD inh 13µM, ALDH1A1 block inconclusive
CC(C)NC(=S)N/N=C1\CCCCC1C1CCCCC1 (stereo not given)	HPGD inh inconclusive, ALDH1A1 block 6.3µM
CCOC(=O)[C@H](N)/C=C(\C)CP(=O)(O)O	none (no result: HttQ103 aggreg)
CC(O)CNC(=O)C1CCN(Cc2ccc(OCc3ccccc3)cc2)CC1 (stereo not given)	ALDH1A1 block 20µM
CCCCSc1nnc(CSc2ncccn2)n1C	none (no result: HPGD inh)
COCCNC(=O)c1ccc(C(=O)NCCOC)s1	none
CCCC1=NN2C(=N)/C(=C\c3cc(C)n(-c4cccc(C)c4)c3C)C(=O)N=C2S1	HPGD inh inconclusive, ALDH1A1 block inconclusive, KDM4E inh 8.9µM (no result: HTT cytoprotect)
O=C(CSc1nnc(-c2ccccc2Cl)n1Cc1ccco1)Nc1ccc2c(c1)OCCO2	ALDH1A1 block 10µM
Cc1ccc(C(=O)CC2(O)C(=O)N(C)c3ccccc32)o1 (stereo not given)	ALDH1A1 block 25µM
COCCn1c(=O)c(-c2cc(F)cc(F)c2)nc2cnc(OCc3ccccc3)nc21	ALDH1A1 block inconclusive (no result: HttQ103 aggreg, KDM4E inh, CBFb RUNX1 block)
Cc1nn(-c2cccc(Cl)c2)c2c1C(c1cccnc1)C(C#N)=C(N)O2 (stereo not given)	ALDH1A1 block 7.9µM, HttQ103 aggreg inconclusive, CBFb RUNX1 block inconclusive
CCN(CC)c1ccc(/C=C(\C#N)c2ccccn2)cc1	ALDH1A1 block inconclusive, HttQ103 aggreg inconclusive
O=C(CCCn1c(=S)[nH]c2ccccc2c1=O)NC1CCCC1	HPGD inh 14µM, ALDH1A1 block inconclusive
COc1ccc(C2CC(c3ccccc3)Oc3cc(C)c(Cl)c(C)c32)cc1 (stereo not given)	none (no result: HPGD inh, ALDH1A1 block, HttQ103 aggreg, KDM4E inh, HTT cytoprotect)
CSCCC(NS(=O)(=O)c1ccc2c(c1)oc(=O)n2C)C(=O)NCc1cccs1 (stereo not given)	HttQ103 aggreg inconclusive (no result: HPGD inh, ALDH1A1 block)
CCc1ccc(C(=O)CCC2CCCCC2=O)cc1 (stereo not given)	HPGD inh 16µM, ALDH1A1 block inconclusive
COc1ccc(C(=O)NCC(=O)N2CCc3ccccc3C2)cc1	ALDH1A1 block inconclusive (no result: HPGD inh)
CC1CCC(NC(=O)N(CCCl)N=O)CC1 (stereo not given)	ALDH1A1 block 12.6µM
CCCC[C@@H]1C[C@H]1C(NC(=O)c1ccccc1)c1ccc(-c2ccccc2)cc1 (stereo not given in full)	none (no result: HttQ103 aggreg)
